Data on 71 molecules can be found in ChEMBL document CHEMBL3988442, “University of Dundee, Small-Polar-MMV Screening Library” (2021).

Molecules are shown by their SMILES. Hit rate of the full screen: of about 48,000 compounds, about 13,000 (27%) showed an effect of 50% or more. Some of the results follow.

The experiment deals with Wolbachia pipientis. Put plainly: Anti-Wolbachia Cell-Based Screen. It counts as functional. On the set-up: scale not given: in the data most compounds retested in dose-response had high values. The settings on record: 5 µM.
Consider `O=C(NC1CCC(N2C(=O)CCC2=O)CC1)c1c[nH]c2ccccc12` (stereo unspecified), for which the “Percent Effect” value is on record as -1.536%.
The result for `Cc1n[nH]c(C)c1CCNC(=O)Nc1ccc2c(c1)COC2` reads -11.47%.
As for `CCN(CC1CCCO1)S(=O)(=O)N1CCCCCC1` (stereo unspecified), the “Percent Effect” value is listed as 99.13%.
As for `Cn1cc(CN2CCc3onc(COc4cccnc4)c3C2)cn1.O=C(O)C(F)(F)F.O=C(O)C(F)(F)F`, the “Percent Effect” value is listed as -7.028%.
The result for `CC(C)c1nc2c(n1C)CCN(CC(=O)Nc1cccnc1)C2` reads 119.2%; that for `COc1cccc(CCN2C[C@H]3CCNCC[C@H]3S2(=O)=O)c1.O=C(O)C(F)(F)F`, 12.24%.
As for `Cc1ncsc1C(=O)N1CCN(Cc2ccccc2)CC1C` (stereo unspecified), the “Percent Effect” value is 4.154%.
Then `COc1cccc(C(CO)NC(=O)NC(C)C)c1` (stereo unspecified), with -12.05%; and `Cc1noc(C)c1-c1cc(CC2CCN(C(=O)c3cc[nH]n3)C2)ncn1` (stereo unspecified), with 98.42%.
Then `CC(C)c1nc(N2CC(N3CCCCC3C)C2)c2cnn(C)c2n1` (stereo unspecified), with 11.15%; and `CC1(C)CNC(=O)c2nc(C3CCN(C(=O)C4CC4)CC3)[nH]c2C1`, with -1.461%; and `Cc1cncc(C(=O)N(c2ccc(F)cn2)C2CCOCC2)c1`, with -4.438%.
Then `NC(=O)CN1CCC(C(=O)N2CCCC(OCc3cccnc3)C2)CC1` (stereo unspecified), with -8.18%.
As to `CCS(=O)(=O)N1CCc2cc(C(=O)N(C)C)c(NCC3CC3)nc2CC1`, the “Percent Effect” value is reported as 112.1%.
Then `Cc1cc(C(=O)N2C[C@@H]3[C@@H](C2)OCC(=O)N3CC2CC2)no1`, with 15.73%; and `CN(C)C(=O)Cn1cc(C(=O)N2CCCc3cccc(F)c32)nn1`, with 105.3%; and `CCc1cnc2c(c1NCc1cccc(OC)c1)c(=O)n(C)c(=O)n2C`, with -3.77%.
The result for `Cc1cc(C)nc(NC2CCC(=O)N(C)C2)n1` (stereo unspecified) reads -12.68%; that for `N#CCCN(C(=O)CN1CCCC1Cc1ccccc1)c1ccccc1` (stereo unspecified), 14.76%; that for `CCC(=O)N1CCC2(CC1)C(c1cccnc1)CC(=O)N2CCOC.O=C(O)C(F)(F)F` (stereo unspecified), 110.5%.
On to `NC(=O)c1ccc(OCCC(=O)NC2CCc3c(F)cccc32)cc1` (stereo unspecified), for which the “Percent Effect” value is recorded as 19.22%.
The result for `CCSc1ccc(C(=O)N2CCCC2C(=O)N2CCOCC2)cn1` (stereo unspecified) reads 144.8%; that for `O=c1[nH]c(N2CCCCC2)nc2nccc(-c3ccc4c(c3)OCO4)c12`, 81.44%.
Then `CSCCC(=O)N1CCCC(c2nccn2Cc2ccncc2)C1` (stereo unspecified), with -15.94%.
The result for `c1cnc2c(c1)nc1n2[C@@H](CNC2CCOCC2)COC1` reads -0.09884%; that for `O=C(c1ccccc1-c1ccccc1)N1CCOC2(CNCCOC2)C1` (stereo unspecified), -21.41%.
`Cc1ccc2[nH]c(=O)c(CNCCCN3CCOCC3)cc2c1`: the “Percent Effect” value was 96.42%.
The result for `CCOc1cccc(COC(=O)c2cscn2)n1` reads -4.907%; that for `COCc1cnc2n1CCN(C1CCC1)C2C.O=C(O)C(F)(F)F` (stereo unspecified), 11.12%.
Then `CN(C)CCNc1cc(-c2ncccc2Cl)c2cc[nH]c2n1`, with -5.947%.
The result for `CN(C)C(=O)CN1CCCc2c(F)cc(Br)cc21` reads 1.685%; that for `Cc1cc(N2CCC(O)(CN(C)C(=O)CCN)C2)c2cnccc2n1` (stereo unspecified), 98.27%; that for `COC(=O)c1oc(CNC(C)(C)c2ccc3c(c2)OCCO3)cc1C`, -6.562%.
Turning to `Cc1ccc(O)c(C(=O)N2CCCC2c2nncn2CC(C)C)c1` (stereo unspecified), the “Percent Effect” value was -6.935%.
Take `CC(=O)NCCNC(=O)CNC1CCCN(c2ccc(C)nn2)C1` (stereo unspecified): the “Percent Effect” value turned out to be 88.86%.
Then `CC(O)(CCc1ccccc1)CNC(=O)c1cccs1` (stereo unspecified), with -8.464%.
In the case of `Cc1cnn(-c2ccc(S(=O)(=O)N(C)CC(C)(CO)CO)cc2F)c1`, the “Percent Effect” value is -2.822%.
The result for `Cc1cnn(CC2CCN(CC(O)CN3CCC(C)CC3)CC2)c1` (stereo unspecified) reads 0.7757%.
Then `O=C(CCn1ccccc1=O)Nc1ccc(F)c(Cl)c1`, with 4.502%; and `CS(=O)(=O)N1C[C@@H](NC(=O)c2ccno2)[C@@H]2OCCC[C@@H]21`, with 112.1%.
As to `O=C(NCC1CCC2(CC1)OCCO2)c1ccncc1F`, the “Percent Effect” value stood at -3.003%.
With `COc1ccccc1C(=O)NC(C)CC(=O)O` (stereo unspecified), the “Percent Effect” value was determined as 5.398%.
As for `COc1c(CNC(C)C(=O)NC2CCCC2)c(C)nn1C` (stereo unspecified), the “Percent Effect” value turned out to be 6.635%.
Regarding `O=C(O)C(F)(F)F.O=C1COC2(CCN(Cc3cccs3)CC2)CN1c1ccsc1`, the “Percent Effect” value came out at 102.1%.
In the case of `CN(C)CCN1CCOCC2(CCCN(C(=O)Cc3ccccc3)C2)C1.O=C(O)C(F)(F)F.O=C(O)C(F)(F)F` (stereo unspecified), the “Percent Effect” value is given as -11.48%.
Then `Cc1cnn(CC2CCCCN2Cc2ncc(C(C)(C)C)o2)c1` (stereo unspecified), with 103.7%; and `O=C(O)C(F)(F)F.O=C(O)C(F)(F)F.c1csc(CN2CCO[C@@H]3CN(C4CCOCC4)C[C@@H]3C2)c1`, with -1.995%; and `COCC(=O)NCC(Cc1cccc(F)c1)n1cccc1` (stereo unspecified), with 5.07%.
The result for `COc1ccc(CC(=O)N2CCCC(Cn3cc(CN)nn3)C2)cc1` (stereo unspecified) reads -29.22%; that for `Cc1nc(CN2CCC(Oc3ccc(F)cc3C)(C(=O)O)CC2)co1`, -0.386%; that for `CC(C)(C)CC(=O)N1CCc2sccc2C1`, -0.9665%.
Then `O=C(Nc1nncs1)N1CCC(CCO)CC1`, with -8.889%.
Regarding `CC(=O)Nc1ccc(CN2CCc3[nH]cnc3C2c2ccc(C)o2)cc1` (stereo unspecified), the “Percent Effect” value is given as -0.8872%.
`O=C(CCc1cccs1)N1CCCC(N2CCNC2=O)C1` (stereo unspecified): the “Percent Effect” value turned out to be 103.5%.
Then `O=C(CCCc1cn[nH]c1)N1C[C@H](CO)C[C@H](CN2CCCC2)C1`, with 5.812%; and `Cn1cc(CNc2ncnc3c2CCN(Cc2ccsc2)CC3)cn1`, with 1.057%; and `COc1cc(C(C)NCc2cscn2)ccc1SC(F)F` (stereo unspecified), with -37.81%.
As for `CS(=O)(=O)NCCNC(=O)c1cnc(-c2ccccc2)nc1`, the “Percent Effect” value is recorded as 5.162%.
Then `COCCn1cc(NCc2cccc3cn[nH]c23)cn1`, with -36.74%.
The result for `Cc1ccc(-c2c[nH]c([C@@H]3COCCN3Cc3cccnc3)n2)cc1` reads -11%; that for `CCc1ccc2nc(C)cc(C(=O)N[C@@H]3CNC[C@H]3O)c2c1`, -12.87%; that for `CC(=O)c1cccc(NS(=O)(=O)c2cc(C)c(C(=O)O)s2)c1`, 6.094%.
Then `CC(=O)NC1CCCN(C(=O)CNc2cccc(C)c2Cl)C1` (stereo unspecified), with 6.978%; and `Cc1cc(C)n(CC2CCCN2C(=O)c2ccnc(N(C)C)c2)n1` (stereo unspecified), with 141.4%.
For the molecule `CCn1cc(NC(=O)NCc2ccc(CO)c(F)c2)cn1`, the “Percent Effect” value came out at 112.4%.
Consider `Cc1nnc(NCc2ccc(N3CCC(CO)CC3)cc2)c(C#N)c1C`, for which the “Percent Effect” value came out at 12.23%.
The result for `COc1cccc(C(=O)N2CCN(C(=O)CCCc3cn[nH]c3)CC2)c1` reads -9.764%; that for `Cc1cc(=O)n(CCNS(=O)(=O)c2ccc(F)c(Cl)c2)cn1`, 79.22%.
Turning to `NC(=O)c1cccc(CC2CCN(C(=O)CCCN3CCOCC3)C2)c1` (stereo unspecified), the “Percent Effect” value was -2.023%.
Then `CC(C(=O)N(Cc1ccccc1)CC(F)(F)F)S(C)(=O)=O` (stereo unspecified), with 3.578%; and `COC(=O)CN(C)C1CCc2ccccc21` (stereo unspecified), with -6.999%.
